In PubChem BioAssay:
For some of these results: Measured potencies and affinities stand elsewhere. Calls of active or inactive are those of the source.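 Rule for the calls, unless noted: active = fluorescence ratio normalized to control raised more than 50% in primary screen plus both repeat runs; inactive = the rest.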

What was measured:
[1] = tested on: TRPC4 beta (transient receptor potential cation channel C4), mouse; assay: TRPC4 cation channel opening, retest – cell-based, Fluo4 calcium, HEK293 TRPC4beta/mu-opioid, duplicates, 10 µM, confirmation (AID 2426); conditions: Fluo4 calcium fluorescence, at 10 µM; active compounds read high
[2] = tested on: transient receptor potential cation channel C4 beta (TRPC4), mouse; assay: TRPC4 cation channel opening, second retest – cell-based, second round, Fluo4, HEK293 TRPC4beta/mu-opioid, 1 µM, confirmation (AID 2461;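 active = primary screen active and over 50% activation in each of two duplicate runs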); conditions: Fluo4 calcium fluorescence, at 1 µM; active compounds read high
[3] = tested on: TRPC4 (transient receptor potential cation channel C4 beta), mouse; assay: potentiation of DAMGO EC20 TRPC4 response – cell-based, second round, Fluo-4, HEK293 TRPC4beta/mu-opioid, 1 µM, confirmation (AID 2554;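 active = primary screen hit whose fluorescence ratio, in both repeats, exceeds the weak agonist control mean by 3 SD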); conditions: DAMGO EC20, Fluo-4 calcium flux, at 1 µM; active compounds read high
[4] = tested on: TRPC4 beta (transient receptor potential cation channel C4), mouse; assay: potentiation of DAMGO EC20 TRPC4 response – cell-based, Fluo-4, HEK293 TRPC4beta/mu-opioid, confirmation (AID 2555;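 active = primary screen hit whose calcium fluorescence ratio, in both repeats, exceeds the weak agonist control mean by 3 SD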); conditions: DAMGO EC20, Fluo-4 calcium flux, at 10 µM; active compounds read high
[5] = target: Short transient receptor potential channel 4 (Mus musculus) (UniProt Q9QUQ5); assay: blockers of DAMGO-evoked TRPC4 calcium flux – cell-based, Fluo4, HEK293 TRPC4beta/mu-opioid, confirmation (AID 2636;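 active = calcium signal cut by more than 3 SD below the full-agonist control yet still positive, in both repeats and the earlier primary screen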); conditions: at 10 µM; active compounds read high
Chain of Short transient receptor potential channel 4 (Mus musculus) (Q9QUQ5 whole entry, looked up): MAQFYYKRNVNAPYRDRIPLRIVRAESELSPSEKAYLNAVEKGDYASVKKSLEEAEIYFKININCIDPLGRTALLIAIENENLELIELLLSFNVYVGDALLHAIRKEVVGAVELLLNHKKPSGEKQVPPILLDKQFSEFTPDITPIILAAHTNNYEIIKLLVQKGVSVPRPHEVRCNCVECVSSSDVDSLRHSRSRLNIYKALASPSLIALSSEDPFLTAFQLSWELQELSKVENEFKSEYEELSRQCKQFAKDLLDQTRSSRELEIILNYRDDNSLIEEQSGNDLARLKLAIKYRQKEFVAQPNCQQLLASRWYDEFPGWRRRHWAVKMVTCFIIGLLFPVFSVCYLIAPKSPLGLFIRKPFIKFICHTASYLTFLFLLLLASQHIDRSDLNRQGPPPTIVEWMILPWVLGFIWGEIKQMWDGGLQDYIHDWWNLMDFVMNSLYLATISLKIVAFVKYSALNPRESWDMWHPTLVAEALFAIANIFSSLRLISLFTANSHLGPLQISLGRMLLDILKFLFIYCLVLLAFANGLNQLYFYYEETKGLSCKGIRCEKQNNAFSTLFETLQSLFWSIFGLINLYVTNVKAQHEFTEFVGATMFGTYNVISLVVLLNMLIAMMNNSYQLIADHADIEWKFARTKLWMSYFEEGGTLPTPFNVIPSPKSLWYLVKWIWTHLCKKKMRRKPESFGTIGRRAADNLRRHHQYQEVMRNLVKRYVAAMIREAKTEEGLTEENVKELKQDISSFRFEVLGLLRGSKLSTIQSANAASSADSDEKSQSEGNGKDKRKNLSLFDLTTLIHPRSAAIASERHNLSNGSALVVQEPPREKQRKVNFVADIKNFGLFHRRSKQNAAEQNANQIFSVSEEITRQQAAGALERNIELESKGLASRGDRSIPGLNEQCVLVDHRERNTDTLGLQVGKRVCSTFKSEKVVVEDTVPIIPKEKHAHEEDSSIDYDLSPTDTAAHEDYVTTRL

[6] = target: Short transient receptor potential channel 4 (Mus musculus) (UniProt Q9QUQ5); assay: blockers of DAMGO-evoked TRPC4 calcium flux – cell-based, second round, Fluo4, HEK293 TRPC4beta/mu-opioid, 1 µM, confirmation (AID 2637;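 active = calcium signal ratio cut to more than 3 SD under the fully stimulated control mean yet still positive, in both repeats and the primary screen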;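 for inhibition: percent of integrated ratio relative to wells lacking test compound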); conditions: at 1 µM; active compounds read high
[7] = target: Short transient receptor potential channel 4 (Mus musculus) (UniProt Q9QUQ5); assay: calcium entry via TRPC4 opening agents – cell-based, HEK293 TRPC4/mu-opioid, Fluo-4 calcium, dose response (AID 434937;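 active = primary screen activator hit with a dose response curve and TRPC4 channel activation at any tested dose; inactive = no activation, no dose response, or not a primary hit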)
[8] = target: Short transient receptor potential channel 4 (Mus musculus) (UniProt Q9QUQ5); assay: potentiation of DAMGO-evoked TRPC4 calcium signal – cell-based, HEK293 TRPC4/mu-opioid, Fluo-4 calcium, EC20 DAMGO, dose response (AID 434941;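 active = earlier screen potentiator hit that boosts the TRPC4 ion channel at some dose, with a dose response; inactive = no potentiation, no dose response, or not a prior hit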;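 note: calcium entry triggered by an EC20 dose of DAMGO at the co-expressed mu-opioid receptor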)
[9] = target: Short transient receptor potential channel 6 (Mus musculus) (UniProt Q61143); assay: TRPC6 blockade by TRPC4 inhibitor hits – cell-based, HEK293, membrane potential dye, duplicate, selectivity assay for TRPC4 inhibitor project, confirmation (AID 434948;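 active = active in primary screen and both duplicates, each dropping signal beyond three positive-control SD with fluorescence still positive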); conditions: HEK293 TRPC6, membrane potential dye fluorescence, at 10 µM, stimulated with maximal-effect acetylcholine; active compounds read high
Chain of Short transient receptor potential channel 6 (Mus musculus) (Q61143 whole entry, looked up): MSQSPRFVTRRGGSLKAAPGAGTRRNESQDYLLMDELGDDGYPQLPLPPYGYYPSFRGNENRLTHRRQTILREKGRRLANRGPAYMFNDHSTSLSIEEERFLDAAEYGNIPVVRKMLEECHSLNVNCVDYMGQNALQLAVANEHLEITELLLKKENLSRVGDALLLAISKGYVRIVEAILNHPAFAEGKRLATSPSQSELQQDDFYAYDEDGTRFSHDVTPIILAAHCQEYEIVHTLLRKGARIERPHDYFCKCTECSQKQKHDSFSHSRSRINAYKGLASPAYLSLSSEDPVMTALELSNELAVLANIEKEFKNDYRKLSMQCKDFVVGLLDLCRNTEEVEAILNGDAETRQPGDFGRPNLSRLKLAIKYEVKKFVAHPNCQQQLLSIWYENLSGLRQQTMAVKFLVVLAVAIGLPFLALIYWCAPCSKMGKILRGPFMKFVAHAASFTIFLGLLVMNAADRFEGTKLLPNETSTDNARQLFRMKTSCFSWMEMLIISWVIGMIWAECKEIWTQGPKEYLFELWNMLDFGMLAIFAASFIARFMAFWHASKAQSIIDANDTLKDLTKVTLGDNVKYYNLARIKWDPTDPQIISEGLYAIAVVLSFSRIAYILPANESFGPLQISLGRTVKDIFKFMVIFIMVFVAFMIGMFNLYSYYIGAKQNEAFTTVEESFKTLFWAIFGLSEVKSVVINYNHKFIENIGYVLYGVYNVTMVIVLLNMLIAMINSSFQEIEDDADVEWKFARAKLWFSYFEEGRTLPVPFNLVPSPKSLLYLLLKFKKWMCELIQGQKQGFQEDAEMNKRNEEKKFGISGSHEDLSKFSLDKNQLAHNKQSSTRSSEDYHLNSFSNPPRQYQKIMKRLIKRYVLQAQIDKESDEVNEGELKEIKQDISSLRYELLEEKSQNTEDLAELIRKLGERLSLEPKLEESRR

[10] = target: Short transient receptor potential channel 6 (Mus musculus) (UniProt Q61143); assay: TRPC6 opening by TRPC4 activator hits – cell-based, HEK293, membrane potential dye, duplicate, selectivity assay for TRPC4 activator project, confirmation (AID 434950;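 active = membrane potential signal rise above negative control mean plus 3 SD in both duplicates, also active in the earlier TRPC4 screen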); conditions: HEK293 TRPC6, membrane potential fluorescence, at 10 µM; activation: active compounds read high; outcome: activation
[11] = target: Short transient receptor potential channel 6 (Mus musculus) (UniProt Q61143); assay: positive modulators of mouse TRPC6 channel – HEK293 cells, membrane potential dye, duplicate, selectivity assay for TRPC4 potentiator project, confirmation (AID 434952;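 active = compound raising the membrane signal above positive-control mean plus 3 SD in both repeats, and a primary screen hit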); conditions: HEK293 TRPC6, membrane potential dye fluorescence, at 10 µM, maximal acetylcholine added after compound; active compounds read high
[12] = target: Short transient receptor potential channel 4 (Mus musculus) (UniProt Q9QUQ5); assay: calcium flux activators in TRPC4/5HT1a cells, counter-screen for TRPC4 activator project, cell-based, second counter screen, HEK293 TRPC4/5HT1a, Fluo-4 (AID 434977;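 active = calcium signal rise above buffer-control mean plus 5 SD in both duplicates, and also a hit in the primary screen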); conditions: Fluo-4 calcium flux, at 10 µM; active compounds read high
[13] = serotonin-gated TRPC4 signal block – cell-based, second counter screen, HEK293 TRPC4/5HT1a, Fluo-4, counter-screen for TRPC4 inhibitor project, confirmation (AID 434978;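 active = primary screen active whose calcium signal fell more than 3 SD beyond the full-serotonin control mean in both duplicate plates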;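 for outcome: serotonin given first at submaximal then at maximal dose after compound preincubation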); conditions: Fluo-4 calcium flux, at 10 µM, serotonin added to trigger calcium flux; active compounds read high
[14] = tested on: TRPC4 (mouse), co-expressed with 5HT1a in HEK293; assay: enhancement of serotonin-evoked TRPC4 response – cell-based, second counter screen, HEK293 TRPC4/5HT1a, Fluo-4, counter-screen for TRPC4 potentiator project, confirmation (AID 434979;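 active = signal rise over 3 SD above mean of control wells given weak agonist, in both repeats and first screen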); conditions: Fluo-4 calcium flux, at 10 µM, serotonin added at its EC20 dose; active compounds read high
[15] = nonspecific calcium rise without TRPC4 – cell-based, HEK293 mu-opioid receptor line, counter-screen for TRPC4 activator project, confirmation (AID 449723;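 active = hit in primary screen, with calcium signal over 5 SD above buffer well mean in both duplicates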;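 note: counter screen cells carry the mu-opioid receptor alone and lack TRPC4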); conditions: HEK293 mu-opioid cells, Fluo-4 calcium fluorescence, at 10 µM; active compounds read high
[16] = nonspecific potentiation of DAMGO calcium response – cell-based, HEK293 mu-opioid receptor line, counter-screen for TRPC4 allosteric potentiator project, confirmation (AID 449724;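 active = calcium signal rise more than 3 SD above the low-dose agonist control mean, in both duplicate plates and the primary screen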); conditions: HEK293 mu-opioid receptor cells, Fluo-4 calcium flux, at 10 µM, compound added before EC20 DAMGO stimulus; active compounds read high

Measured: inhibition

COC(=O)CSc1nn(-c2ccc(F)cc2)c(=S)s1
active: [5] 90% | [6] 39% | [13] 39.2%
inactive: all other assays above

Cc1n[nH]c(C)c1CCCCOc1ccccc1
active: [5] 95% | [6] 40% | [13] 31.5%
inactive: all other assays above

Cc1cc(C)c2nc(C)cc(N/N=C/c3ccc(O)cc3)c2c1
active: [5] 91% | [9] 35%
inactive: all other assays above

OCCNc1nc2ccccc2n1CCN1CCCCC1
active: [5] 91% | [13] 22.9%
inactive: all other assays above

COc1cc(OC)c(C2N(C)c3ccccc3N2C)cc1OC
active: [5] 77%
inactive: all other assays above

CC1(C)CC(NC(=O)c2cc(COc3cccc(C(F)(F)F)c3)on2)CCO1 (stereo unspecified)
active: [5] 90% | [13] 25.2%
inactive: all other assays above

Cc1ccccc1Cn1c(=N)n(CC(O)c2ccco2)c2ccccc21 (stereo unspecified)
active: [5] 89% | [6] 58% | [13] 33.6%
inactive: all other assays above

CCOC(=O)c1c(NC(=O)C2CC(Cl)=CCC2C(=O)O)sc2c1CCCCC2 (stereo unspecified)
active: [5] 96% | [6] 43% | [13] 31.8%
inactive: all other assays above

Cc1nc(N2CCN(c3ccccn3)CC2)c2c(C)c(C(=O)N3CCN(c4ccc(F)cc4)CC3)sc2n1
active: [5] 99% | [6] 48%
inactive: all other assays above

COc1ccc(Br)cc1CNC(C)c1ccccc1 (stereo unspecified)
active: [5] 55% | [9] 49.5% | [13] 23.6%
inactive: all other assays above

CC(=O)c1ccc2c(c1)N(C)c1ccccc1S2
active: [5] 84% | [13] 36.8%
inactive: all other assays above

O=C(Nc1ccccc1Oc1cccnc1)C1CCCN(Cc2cccc(Cl)c2)C1 (stereo unspecified)
active: [5] 89% | [13] 33.5%
inactive: all other assays above

O=C(COC(=O)c1cccc([N+](=O)[O-])c1)c1ccc2c(c1)OCO2
active: [5] 89% | [6] 59% | [13] 25.3%
inactive: all other assays above

COc1cccc(CNC(=O)CCC2CCCN(Cc3cc(Cl)ccc3O)C2)c1 (stereo unspecified)
active: [5] 93% | [13] 29%
inactive: all other assays above

CC(=O)N1CCN(c2ccccc2NC(=O)c2ccc3ccccc3c2)CC1
active: [5] 85% | [6] 74% | [13] 36.5%
inactive: all other assays above

O=C(Nc1ccccc1N1CCN(C(=O)c2ccccc2)CC1)c1ccc(Br)o1
active: [5] 82% | [6] 57% | [13] 31.6%
inactive: all other assays above

COc1ccc(SC[C@H](Cc2ccccc2)N2CCN(C)CCC2=O)cc1
active: [5] 95% | [6] 40%
inactive: all other assays above

Cc1nn(-c2ccccc2)c(Cl)c1CN(C(=O)CCl)c1ccc(Cl)cc1
active: [5] 93% | [6] 69% | [13] 2.77%
inactive: all other assays above

COc1ccc(NC(=O)c2cccc(N3C(=O)C4CC=C(C)CC4C3=O)c2)c(OC)c1 (stereo unspecified)
active: [5] 75%
inactive: all other assays above

CC(=O)Nc1ccc(S(=O)(=O)NC2=C(N3CCN(Cc4ccccc4)CC3)C(=O)c3ccccc3C2=O)cc1
active: [5] 72% | [6] 40% | [9] 30%
inactive: all other assays above

Cc1ccc(OCc2cc(C(=O)N(C)CCc3nc4ccccc4[nH]3)no2)cc1C
active: [5] 69%
inactive: all other assays above

O=C(CCc1ccccc1)Nc1ccnn1C1CCN(C/C=C/c2ccccc2)CC1
active: [13] 17.3%
inactive: all other assays above

Cc1ccc(/C=C2\SC(=S)N(C(Cc3ccccc3)C(=O)O)C2=O)cc1 (stereo unspecified)
active: [13] 18.3%
inactive: all other assays above

CC(C)(C)NCc1ccccc1OCc1cccs1
active: [5] 95% | [6] 45% | [9] 15% | [13] 17.5%
inactive: all other assays above

COCCn1c(SCc2cccc([N+](=O)[O-])c2)nc2ccccc2c1=O
active: [5] 94% | [6] 45% | [13] 20.4%
inactive: all other assays above

Cc1cc(Nc2ccccc2)nc2cc(O)ccc12
active: [5] 93% | [6] 52% | [13] 14.4%
inactive: all other assays above

COCC(C)NC(C(=O)Nc1ccc(Cl)c([N+](=O)[O-])c1)c1ccccc1 (stereo unspecified)
active: [5] 87%
inactive: all other assays above

COc1ccc(O)c(C(=O)c2cnc3c(c2)c(=O)[nH]c(=O)n3C)c1
active: [5] 92% | [6] 63% | [13] 20%
inactive: all other assays above

CC(C)C1=Nc2cccc3cccc(c23)N1
active: [5] 95% | [6] 49% | [13] 17.1%
inactive: all other assays above

Cc1cccc2cc(CN(CCCN(C)C)C(=S)NCCc3ccccc3)c(=O)[nH]c12
inactive: all assays above

CC(C)CN(CC(C)C)c1nc(N)c(C#N)c(CC#N)c1C#N
active: [5] 85% | [13] 39.2%
inactive: all other assays above
